Source: PubChem
An excerpt weighted towards active compounds, which were near 6.6% of everything screened.
KB-3-1 cytotox: KB-3-1 parental cell cytotoxicity; 1.4% of 400,000 active; Potency, µM (series often up to 46.1 µM), most hits filed as cytotoxic; KB-3-1 viability, CellTiter-Glo ATP luminescence, 72 h; AID 1347075; also: nearly all actives have a fitted effect of over 60% in size
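Parental KB-3-1 adenocarcinoma cells in phenol-red-free DMEM with 10% FBS were pin-treated with compounds at several concentrations, incubated 72 h at 37 °C, and viability read by CellTiter-Glo luminescence; concentration-effect curves were fitted after normalization.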
RGS4 inhibitor: blocks human RGS4-accelerated GTP hydrolysis. P49798. Transcreener GDP fluorescence polarization, RGS4-accelerated GTP hydrolysis. Potency, µM (highest dose often 114 µM), most hits filed as inhibitors. 0.039% of 390,000 active. AID 504845; also: nearly all actives have a fitted effect of over 75% in size
Target sequence (P49798 whole entry, looked up): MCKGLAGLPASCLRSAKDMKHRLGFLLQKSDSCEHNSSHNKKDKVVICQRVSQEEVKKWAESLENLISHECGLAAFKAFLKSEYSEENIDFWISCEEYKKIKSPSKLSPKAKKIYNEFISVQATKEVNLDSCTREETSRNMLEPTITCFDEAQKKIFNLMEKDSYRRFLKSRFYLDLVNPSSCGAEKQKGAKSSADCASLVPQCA
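MLSMR compounds (23 nl, pin-transferred) preincubated 10 min at room temperature with a 500nM (2x) first reagent, then RGS4 at 900nM (2x) plus Transcreener GDP mix added; fluorescence polarization (620/688 nm) read before and after 90 min at 30 °C.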
KB-V1 MDR tox: kills drug-selected multidrug resistant KB-V1 cells; KB-V1 MDR cells viability, CellTiter-Glo, 72 h; Potency, µM (doses to about 46.1 µM), usual class: cytotoxic; 3.4% of 400,000 active; also: nearly all actives have a fitted effect of over 60% in size
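KB-V1 MDR subline cells in DMEM (phenol-red free, 10% FBS) exposed to compounds in qHTS concentration series for 72 h at 37 degrees C. Viability read by CellTiter-Glo luminescence; concentration-effect curves fitted after normalization and correction.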
TSG101-PTAP inh: blocks PTAP/TSG101 interaction to inhibit HIV-1 budding; Q99816; Fluorescence polarization, FITC-PTAP peptide / Tsg101 binding; Potency, µM (doses to about 115 µM), most hits filed as inhibitors; 340,000 tested, under 10 active; AID 493005; active = well fitted inhibition curve with a large enough effect in the main read-out, with a control signal flat, not every such curve was filed as active; inconclusive = small, poorly fitted or top-dose-only effect, or effect the other way, or a change in a side signal; inactive = no such curve, though single readings can be large or run the other way
Target sequence (Q99816 whole entry, looked up): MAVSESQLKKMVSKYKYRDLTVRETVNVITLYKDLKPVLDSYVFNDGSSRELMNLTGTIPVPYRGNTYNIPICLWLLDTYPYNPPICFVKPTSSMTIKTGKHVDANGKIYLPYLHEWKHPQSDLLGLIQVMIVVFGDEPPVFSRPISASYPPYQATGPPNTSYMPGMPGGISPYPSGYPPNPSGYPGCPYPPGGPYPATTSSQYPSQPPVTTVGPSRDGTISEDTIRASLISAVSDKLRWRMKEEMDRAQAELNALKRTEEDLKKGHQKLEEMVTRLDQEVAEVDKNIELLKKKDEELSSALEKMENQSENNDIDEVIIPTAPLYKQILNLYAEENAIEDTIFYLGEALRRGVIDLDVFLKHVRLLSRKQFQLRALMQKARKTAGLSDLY
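Fluorescence anisotropy tracks displacement of a FITC-tagged PTAP peptide (50 nM) from the Tsg101 binding domain (10 uM), following a 20 min room-temperature incubation at pH 7.5.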
SW480 rereplic: induces DNA re-replication in SW480 colon adenocarcinoma cells. Potency, µM (highest dose often 46.1 µM), usual class: activators. AID 624297. 1.8% of 340,000 active. SW480 DNA re-replication, Hoechst DNA content imaging, 48 h; also: nearly all actives have a fitted effect of over 55% in size
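250 cells/well; 23 nL cpd via pin tool; 48 hr, 37 C, 5% CO2; Hoechst 40 min; imager read of total nuclear intensity, ex 405/em 500-530 nm.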
MCF10A rereplic: inducers of DNA re-replication in MCF 10A breast cells. AID 624296. 2.9% of 350,000 active. MCF 10A DNA re-replication, Hoechst nuclear intensity, 48 h. Potency, µM (series often up to 46.1 µM), actives largely listed as activators; also: nearly all actives have a fitted effect of over 50% in size
Of the large screens only hits and unclear results are named; the others gave an inactive call. Unless noted, calls follow the shape of the dose curve; as a rule, active = well fitted curve in the direction sought with a large enough effect; inconclusive = small, poorly fitted or top-dose-only effect, or another doubt; inactive = no such curve, though single readings can be large; an effect the other way counts as inactive or inconclusive.

O=C(c1sc2ccccc2c1Cl)N(Cc1ccccc1Cl)C1CCS(=O)(=O)C1 (centres undefined)	KB-3-1 cytotox inconclusive, KB-V1 MDR tox 8.2µM
O=C(CCl)NC(Cc1ccccc1)c1ccccc1 (centres undefined)	KB-3-1 cytotox inconclusive, KB-V1 MDR tox inconclusive, SW480 rereplic 16.4µM, MCF10A rereplic inconclusive
Cc1nn(-c2cccc(Cl)c2)c2nc(-c3cccnc3)cc(C(F)(F)F)c12	none (no result: KB-3-1 cytotox, KB-V1 MDR tox, TSG101-PTAP inh, SW480 rereplic, MCF10A rereplic)
Cc1cc(C)cc(NC(=O)C(CC(C)C)NC(=O)C2CCCCC2)c1 (centres undefined)	none (no result: TSG101-PTAP inh, SW480 rereplic, MCF10A rereplic)
CCN1CCN(C(c2cccc(Cl)c2)c2c(O)cc(C)n(CCOC)c2=O)CC1 (centres undefined)	none (no result: TSG101-PTAP inh, SW480 rereplic, MCF10A rereplic)
Cc1cccc(CCn2c(=O)c3ccccc3n(Cc3cccc(F)c3)c2=O)c1	none (no result: TSG101-PTAP inh, SW480 rereplic, MCF10A rereplic)
Cc1ccc(S(=O)(=O)N2CCN(c3nc(-c4ccncc4)nc4ccccc34)CC2)cc1	none (no result: KB-3-1 cytotox, KB-V1 MDR tox, TSG101-PTAP inh, SW480 rereplic, MCF10A rereplic)
CN(C)CCC(=O)C(Cc1ccccc1)c1ccccc1 (centres undefined)	RGS4 inhibitor inconclusive, KB-V1 MDR tox inconclusive, SW480 rereplic inconclusive, MCF10A rereplic 4.1µM
COc1ccc(N2CCN(C(=O)c3cc(N4C(=O)C5C6CCC(C6)C5C4=O)ccc3Cl)CC2)cc1 (centres undefined)	KB-3-1 cytotox inconclusive, KB-V1 MDR tox 4.61µM
CCOC(=O)[C@]12CCCC=C1N(Cc1cccc3ccccc13)C(=O)[C@H](CC(=O)N1CCSCC1)C2	KB-V1 MDR tox 18µM (no result: RGS4 inhibitor, TSG101-PTAP inh, SW480 rereplic, MCF10A rereplic)
Cc1cc(C)cc(NC(=O)C2CCN(S(=O)(=O)c3cccc(-c4noc(C)n4)c3)CC2)c1	none (no result: TSG101-PTAP inh, SW480 rereplic, MCF10A rereplic)
COc1cc(/C=C2/C=Cc3ccccc32)ccc1N(C)C	KB-3-1 cytotox inconclusive (no result: RGS4 inhibitor, TSG101-PTAP inh, SW480 rereplic, MCF10A rereplic)
Cc1c(CCC(=O)NCc2ccc(F)cc2)c(=O)oc2cc(O)ccc12	none (no result: TSG101-PTAP inh, SW480 rereplic, MCF10A rereplic)
Cc1cc(/C=C2/C(=N)N3C(=NC2=O)SN=C3S(C)(=O)=O)c(C)n1-c1ccc(F)cc1	MCF10A rereplic 20.6µM
COC(=O)CCCn1c(-c2ccc(C)cc2)c(C)n2c3c(=O)n(C)c(=O)n(C)c3nc12	KB-V1 MDR tox inconclusive (no result: TSG101-PTAP inh, SW480 rereplic, MCF10A rereplic)
CN(Cc1ccccc1)CC(O)COc1ccc(CNCCc2ccncc2)cc1 (centres undefined)	KB-V1 MDR tox inconclusive, SW480 rereplic 18.4µM, MCF10A rereplic inconclusive
CCOc1ccccc1N(CC(=O)N/N=C(\C)c1cccc(Br)c1)S(C)(=O)=O	RGS4 inhibitor inconclusive
Fc1ccc(-n2cc(-c3ccccc3)c3c(NC4CCCCC4)ncnc32)cc1	none (no result: KB-3-1 cytotox, KB-V1 MDR tox, TSG101-PTAP inh, SW480 rereplic, MCF10A rereplic)
CCOCCCn1c(SCC(=O)Nc2ccccc2Cl)nc2c(oc3ccccc32)c1=O	none (no result: TSG101-PTAP inh, SW480 rereplic, MCF10A rereplic)
CNC(=O)c1nnsc1S(=O)(=O)c1ccc(Cl)cc1	KB-3-1 cytotox inconclusive, RGS4 inhibitor inconclusive, SW480 rereplic 1µM, MCF10A rereplic 1.5µM
O=C(Nc1ccc(Cl)cc1)c1ccc(OCC2CCCO2)cc1 (centres undefined)	KB-3-1 cytotox inconclusive, KB-V1 MDR tox 13µM
CCc1ccc(-c2cc(C(=O)N/N=C/c3c[nH]c4ccccc34)[nH]n2)cc1	KB-3-1 cytotox inconclusive, KB-V1 MDR tox inconclusive, SW480 rereplic 6.51µM, MCF10A rereplic 20.6µM
COc1ccc(C)cc1N(C)C(=O)c1sc2nc3n(c(=O)c2c1C)CCCCC3	none (no result: TSG101-PTAP inh, SW480 rereplic, MCF10A rereplic)
Cn1c(SCC(=O)N2CCc3ccccc3C2)nnc1-c1ccncc1	none
CC(C)Cn1c(=O)c2sccc2n2c(CCCC(=O)NCCc3ccc(Cl)cc3)nnc12	none (no result: KB-3-1 cytotox, KB-V1 MDR tox, TSG101-PTAP inh, SW480 rereplic, MCF10A rereplic)
CCC(NC(=O)c1ccc([N+](=O)[O-])cc1[N+](=O)[O-])c1ccccc1 (centres undefined)	none
O=C1C=C(NCc2ccccc2)c2ccccc2C1=O	KB-3-1 cytotox inconclusive, KB-V1 MDR tox inconclusive, SW480 rereplic 18µM, MCF10A rereplic inconclusive
CCOC(=O)CSc1nc2c(sc(=S)n2-c2ccc(CC)cc2)c(=O)[nH]1	RGS4 inhibitor inconclusive
CCOC(=O)/C(=N\Nc1ccccc1)S(=O)(=O)c1ccccc1	none
